Plk1 PBD FP – Plk1 (human) PBD binding inhibition; AID 693; hit rate 0.13% among 97,000; Plk1 PBD phosphopeptide binding, fluorescence polarization; inhibition, %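 (tested at about 20 µM)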; in the data active means inhibition above about 34%, passing the limit was not always enough
Target sequence (P53350 whole entry, looked up): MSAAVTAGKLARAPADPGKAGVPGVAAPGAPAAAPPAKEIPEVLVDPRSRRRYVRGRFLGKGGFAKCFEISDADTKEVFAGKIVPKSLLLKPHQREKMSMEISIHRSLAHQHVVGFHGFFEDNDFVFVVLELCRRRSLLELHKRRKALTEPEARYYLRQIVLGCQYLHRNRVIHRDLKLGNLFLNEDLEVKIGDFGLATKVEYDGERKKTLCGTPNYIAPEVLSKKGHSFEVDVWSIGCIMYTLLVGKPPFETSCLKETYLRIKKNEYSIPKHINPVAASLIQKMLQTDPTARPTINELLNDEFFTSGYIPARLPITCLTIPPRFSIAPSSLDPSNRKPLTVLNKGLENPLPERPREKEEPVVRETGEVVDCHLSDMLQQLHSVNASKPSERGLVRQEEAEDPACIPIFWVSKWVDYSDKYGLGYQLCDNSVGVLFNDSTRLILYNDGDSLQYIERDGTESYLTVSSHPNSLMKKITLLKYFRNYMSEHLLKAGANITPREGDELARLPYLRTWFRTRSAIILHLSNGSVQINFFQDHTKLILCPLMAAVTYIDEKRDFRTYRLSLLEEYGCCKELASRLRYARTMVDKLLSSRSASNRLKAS
CYP2C9 activ – activators of human CYP2C9. P11712. activation factor at 5 µM. AID 1024. hit rate 1.4% among 96,000. recombinant CYP2C9, luciferin-H conversion, luminescence; stronger effect = higher value; factor 1 = untreated enzyme, 0 = blocked;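 active means activation factor of 2 or more for CYP2C9 at a 5 µM dose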
CYP2C19 act – increases human CYP2C19 enzyme activity. P33261. recombinant CYP2C19, luciferin-H EGE luminescence; stronger effect = higher value; 0 = fully inhibited enzyme, 1 = untreated enzyme. activation factor at 5 µM. 96,000 tested, under 10 active;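 active means activation factor of at least 2 at 5 µM in the primary screen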
CYP2C19 inh – blocks human cytochrome P450 2C19. CYP2C19 Supersomes, luciferin-H EGE luminescence, 30 min. hit rate 21% among 96,000. AID 778. P33261. inhibition, % at 5 µM;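 active means CYP2C19 inhibition above a set limit at 5 µM in the primary screen, cut at about 50% in these data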
CYP2C9 inh – human CYP2C9 inhibition. P11712. CYP2C9 Supersomes, luciferin-H conversion, luminescence. inhibition, % at 5 µM. hit rate 20% among 96,000. AID 777;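 active means blocking of liver enzyme CYP2C9 beyond about 50% at 5 µM, limit read from the data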
PLK1 inh – PLK1 (human) kinase inhibition; P53350; recombinant PLK1 kinase, TR-FRET peptide phosphorylation; inhibition, % at 10 µM; hit rate 0.53% among 97,000; AID 619;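 active means inhibition of 50% or more in the single-concentration screen; inactive means inhibition below 50%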
Of the large screens only hits and unclear results are named; the others gave an inactive call. Hits are enriched below; roughly 28% of the tested compounds scored in any of these assays.

CC1(C)C(=O)C2(CCCC2)C(=O)OC1c1ccco1 (stereo not given)	CYP2C19 inh 64
N#Cc1cc(-c2ccccc2)nnc1Sc1ccccc1	none
COCCn1c(SCC(=O)c2[nH]c(C)c(C(C)=O)c2C)nc2ccccc21	CYP2C19 inh 95, CYP2C9 inh 78
COc1ccc(N2C(=O)C3CCCN3C2c2cccc(F)c2)cc1Cl (stereo not given)	none
CCCc1cc(=O)[nH]c(SCC(=O)Nc2ccc(OC(F)F)cc2)n1	none
Cc1cc(-c2[nH]nc3c2C(c2ccsc2)C(C#N)=C(N)O3)c(C)s1 (stereo not given)	CYP2C19 inh 83.8, CYP2C9 inh 92.8
O=C(NCCc1c[nH]c2ccccc12)C(F)(F)C(F)F	CYP2C19 inh 72
CC(=O)Nc1ccc2c(c1)OCCO2	none
COc1ccc(/C=C/C(=O)Nc2sc3c(c2C(=O)NCc2cccnc2)CCCC3)cc1	CYP2C19 inh 75, CYP2C9 inh 97
COCCN(CCOC)S(=O)(=O)c1ccc(C(=O)Nc2nnc(C)o2)cc1	none
Cc1ccc(S(=O)(=O)/N=C2/NC(=O)/C(=C/c3cccnc3)S2)cc1	CYP2C19 inh 68, CYP2C9 inh 98
C=CCn1c(CCNC(=O)c2cccs2)nnc1SCC(=O)c1ccc(Br)cc1	CYP2C19 inh 50.6, CYP2C9 inh 72.4
Cc1ccc(N2C(=O)CSCC2=O)cc1	none
O=C(O)CN1C(=O)C2(OCCCO2)c2ccccc21	none
O=C(Nc1nccs1)C12CC3CC(C1)CC(C(=O)Nc1nccs1)(C3)C2	CYP2C19 inh 91.3, CYP2C9 inh 81.2
COc1ccc(CCNC(=O)c2ccn[nH]2)cc1OC	none
COc1ccccc1OCc1nnc(SCC(=O)N2CCCCC2)n1-c1ccccc1	CYP2C19 inh 71
N#CC(c1ccccc1)c1ccc(C(=O)c2ccc(F)cc2)cc1 (stereo not given)	CYP2C19 inh 91, CYP2C9 inh 99
COc1ccc(CCN(Cc2nc3ccccc3c(=O)[nH]2)C(=O)c2ccco2)cc1OC	none
CCOC(=O)N1CCC(NC(=O)c2cc3c(-c4cccc(OC)c4)nn(C)c3s2)CC1	none (no result: Plk1 PBD FP, PLK1 inh)
CN(C(=O)c1ccc(C(=O)N(C)C2CCCCC2)cc1)C1CCCCC1	none (no result: CYP2C9 activ, CYP2C19 act, CYP2C19 inh, CYP2C9 inh)
CCOC(=O)C1=C(C)NC2=C(C(=O)CCC2)C1c1cn(Cc2ccc(Cl)cc2Cl)nc1-c1ccccc1 (stereo not given)	CYP2C19 inh 51.0, CYP2C9 inh 82.9
COc1cc(-n2c(C)nc3cc(C(=O)N4CCOCC4)ccc32)cc(OC)c1OC	none
COc1ccccc1C1c2c(oc3ccc(Cl)cc3c2=O)C(=O)N1c1cc(C)on1 (stereo not given)	none (no result: CYP2C9 activ, CYP2C19 act, CYP2C19 inh, CYP2C9 inh)
Cc1cc(=O)c2n(Cc3ccc(Cl)cc3)nc[n+]2[nH]1	none (no result: Plk1 PBD FP, PLK1 inh)
Cc1ccnc(NC(=O)CSc2cc(=O)n(C)c3ccccc23)c1	CYP2C9 activ 3.1, CYP2C19 act 2.3
CCn1c(SCC(=O)N2CCN(c3ccccc3F)CC2)nnc1-c1ccoc1C	CYP2C19 inh 54, CYP2C9 inh 53
CCOC(=O)c1ccoc1CSCc1ccc(C(=O)OC)o1	CYP2C9 inh 72
O=C(O)CCc1c(C(=O)O)[nH]c2ccccc12	CYP2C9 inh 54
CCc1nnc(NC(=O)CSc2nnc(CSc3nc(C)cc(C)n3)o2)s1	none
CCCNS(=O)(=O)c1ccc(OCC(=O)NCCC2=CCCCC2)cc1	none
CCN(CC)CCn1c(NCc2ccc(OC)cc2)nc2ccccc21	none
Cn1c(=O)cc(SCC(=O)N2CCN(c3ccccc3)CC2)c2ccccc21	CYP2C19 inh 51
COC(=O)c1cccc(Nc2cc(C)nc(-c3ccccc3O)n2)c1	none
CCN(CC(=O)NC(c1ccccc1)c1ccccc1)Cc1nc2ccccc2c(=O)[nH]1	CYP2C19 inh 65
Fc1ccc(C2C3=C(Nc4ncnn42)c2ccccc2OC3c2ccncc2)cc1 (stereo not given)	CYP2C19 inh 93.1, CYP2C9 inh 77.0
CCn1c(=O)n(CC(=O)N(C)Cc2ccccc2)c(=O)c2ccccc21	CYP2C19 inh 64.7
CCOC(=O)C1=C(C)N(C)C(=O)NC1c1ccc(C)s1 (stereo not given)	none
CCn1cc(C(=O)NCCC2=CCCCC2)c(=O)c2cc(S(=O)(=O)N(C)C)ccc21	none (no result: CYP2C9 activ, CYP2C19 act, CYP2C19 inh, CYP2C9 inh)
COc1ccc(S(=O)(=O)N(CC(=O)NC2CC2)C2CCCCC2)cc1Cl	CYP2C19 inh 59.4, CYP2C9 inh 71.6
CCOc1cc(/C=N/NC(=O)CNc2ccc(C)cc2)ccc1OC(=O)c1ccccc1	none
CNS(=O)(=O)c1cnccc1N1CCN(c2cccc(Cl)c2)CC1	CYP2C19 inh 58
Cc1cc(C(=O)N/N=C/c2ccccc2Br)no1	none
Cc1nn(-c2ccccc2)c2c1C(c1ccco1)C(C#N)=C(N)O2 (stereo not given)	CYP2C9 inh 79
CC1CCCC(NC(=O)Nc2cccs2)C1C (stereo not given)	none
CCOc1ccc2nc(NS(=O)(=O)Cc3ccccc3)sc2c1	CYP2C19 inh 76.8, CYP2C9 inh 96.2
O=S(=O)(Nc1ccncc1Cl)c1ccccc1	CYP2C9 inh 70.3
CCCCn1c(SCC(=O)N2CCOCC2)nnc1-c1ccoc1C	none (no result: CYP2C9 activ, CYP2C19 act, CYP2C19 inh, CYP2C9 inh)
COC(=O)COc1ccc(S(=O)(=O)NCCC2=CCCCC2)cc1	CYP2C19 inh 95.2, CYP2C9 inh 68.6
COCCN=C1Sc2nc3ccc(C)cc3cc2CN1Cc1ccco1	CYP2C19 inh 59, CYP2C9 inh 68
COCCN(CCOC)c1nc(S(=O)(=O)c2ccc(C)cc2)c(Cl)s1	CYP2C19 inh 81, CYP2C9 inh 56
CCOc1ncccc1C(=O)OCC(=O)N1CC(=O)Nc2ccccc21	none
CC(c1ccco1)N(C(=O)c1ccc(C#N)cc1)c1ccccn1 (stereo not given)	none
O=C(CN1C(=O)c2cccc3cccc1c23)N1CCc2ccccc2C1	CYP2C19 inh 64
Fc1ccccc1CSc1nc2ncc(Br)cc2[nH]1	CYP2C19 inh 87, CYP2C9 inh 78
COC(=O)CSc1nnc(-c2cccc(NC(=O)c3ccc(C)cc3)c2)n1C	CYP2C9 inh 76
Cc1ccc(N(CCCCN2C(=O)c3ccccc3C2=O)C(=O)c2cccc([N+](=O)[O-])c2)cc1	CYP2C19 inh 64, CYP2C9 inh 61
CC1CC(NC(=O)C2(C)CC2(Cl)Cl)CC(C)(C)C1 (stereo not given)	none
CCOC(=O)N1CCN(C(=O)c2sc3nc(-c4ccc(F)cc4)cn3c2C)CC1	CYP2C19 inh 64, CYP2C9 inh 69
COCCn1c(SCC(=O)Nc2cccc(OC)c2)nnc1-c1ccc(Cl)cc1	CYP2C19 inh 94, CYP2C9 inh 67
COc1ccc(C(=O)Nn2c(SCC(=O)NC3CCCC3)nc3ccccc3c2=O)cc1	none
Cc1ccc(N(CC(=O)N/N=C/c2cccs2)S(C)(=O)=O)cc1Cl	CYP2C9 inh 69
CC(C)(C)n1nc2c(c1NC(=O)c1ccc(Br)cc1)CS(=O)C2 (stereo not given)	none
O=C(CSc1nnc(Cn2nnc3ccccc32)o1)N(Cc1ccc(F)cc1)c1ccccc1	CYP2C9 inh 59
Cc1ccc(Cn2c(=N)n(CC(O)COc3ccccc3)c3ccccc32)cc1 (stereo not given)	CYP2C19 inh 53
CCN(CC)c1ccc(NC(=O)C2CCCN(S(=O)(=O)c3cnc[nH]3)C2)c(C)c1 (stereo not given)	none
COC(=O)c1[nH]c2c(c1C)C(=O)CC(c1cccs1)C2 (stereo not given)	none
